From PubChem BioAssay
The list is not random: actives were taken first. Their share in the collection is about 1.6%.
HTT ATP protect – Huntington cell model cytoprotection by ATP luminescence | AID 1471 | Potency, µM (titrated, usually from 56.4 µM), without a hit: cytoprotection (ATP increase), most hits filed as activators | 230,000 compounds, 0.14% hits | PC12 HTT-Q103 induced, cytoprotection, ATP luminescence, 40 h; note: potency is the fitted concentration of half-maximal effect; % of control where 0% means no effect; nearly all actives have a fitted effect of over 45% in size
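Quantitative HTS on tebufenozide-induced (100 nM) PC12 cells expressing HTTQ103 exon 1–GFP; compounds tested as a concentration series; survival measured via cellular ATP.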
NPSR antagonist – antagonists of human neuropeptide S receptor cAMP signaling; CHO-NPSR cells, cAMP TR-FRET, antagonist mode; Potency, µM (series often up to 38.3 µM), inactives show at the highest dose activity change, negative = inhibition, hits mostly inhibitors; 220,000 compounds, 1% hits; Q6W5P4; note: potency is the fitted concentration of half-maximal effect; % is set by controls: 0 for no effect and ±100 for the full control effect; nearly all actives have a fitted effect of over 50% in size
Target sequence (Q6W5P4 whole entry, looked up): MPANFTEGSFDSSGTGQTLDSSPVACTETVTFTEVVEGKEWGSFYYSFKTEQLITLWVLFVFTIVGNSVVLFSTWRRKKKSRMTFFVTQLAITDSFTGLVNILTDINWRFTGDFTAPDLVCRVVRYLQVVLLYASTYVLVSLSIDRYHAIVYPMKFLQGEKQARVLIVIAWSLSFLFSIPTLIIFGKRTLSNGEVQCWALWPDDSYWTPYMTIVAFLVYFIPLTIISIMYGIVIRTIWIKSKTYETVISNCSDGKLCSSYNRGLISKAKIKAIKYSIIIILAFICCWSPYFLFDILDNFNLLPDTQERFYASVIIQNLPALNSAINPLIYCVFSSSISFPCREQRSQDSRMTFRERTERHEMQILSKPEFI
IMPase inh – cell-permeable inhibitors of inositol monophosphatase (IMPase); P97697; CHO-M1 cells, IP1 accumulation, HTRF TR-FRET ratio; inhibition (IP1 accumulation), % at 46.1 µM; 120,000 tested, under 10 active; AID 901; active = well fitted curve in the direction sought with a large enough effect in the signal ratio, not every such curve was filed as active; inconclusive = small, poorly fitted or top-dose-only effect, or a change in a side signal; inactive = no such curve, though single readings can be large or run the other way; the % refers to the signal ratio;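 note: cells stimulated with carbachol in lithium chloride buffer; plate controls were DMSO basal wells for no effect and reference inhibitor wells for full effect; higher means more IMPase inhibition seen as more IP1 and lower FRET ratio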
Target sequence (P97697 whole entry, looked up): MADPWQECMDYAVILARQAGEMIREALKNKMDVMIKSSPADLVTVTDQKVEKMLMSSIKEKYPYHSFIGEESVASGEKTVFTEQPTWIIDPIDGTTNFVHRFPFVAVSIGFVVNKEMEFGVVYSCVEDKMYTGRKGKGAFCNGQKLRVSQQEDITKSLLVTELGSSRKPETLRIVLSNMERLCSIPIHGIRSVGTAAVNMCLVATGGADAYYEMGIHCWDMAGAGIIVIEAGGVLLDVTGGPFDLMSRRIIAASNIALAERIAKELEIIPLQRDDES
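CHO-M1 cells (CHO stably expressing M1 receptor), compound up to 46 uM final, stimulated with carbachol (50 uM as added) in buffer with 50mM LiCl, pH 7.4, 30 min at 37C. Cytosolic IP1 read by TR-FRET; AC50 from Hill fits.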
IMPase Li inh – cell-permeable IMPase inhibitors with lithium potentiation. AID 1457. Potency, µM (top dose mostly 59.4 µM), for inactives: top-dose activity, negative = IMPase inhibition, actives largely listed as inhibitors. CHO-M1 cells, IP1 TR-FRET (IP-One), carbachol + lithium. 210,000 compounds, 0.35% hits;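 note: IP1 builds up when IMPase is blocked and the TR-FRET signal falls; potency is the fitted concentration of half-maximal effect; plate controls were basal vehicle for no effect and high inhibitor control for full effect; nearly all actives have a fitted effect of over 50% in size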
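CHO-M1, 2000 cells/well, 16–30 h culture; cpd + low Li+, 30 min 37C; lysis with d2-IP1/Eu-anti-IP1 Ab, 10 min RT; TR-FRET 665/620 ratio and 620 channel; AC50 via Hill.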
HTT aggregate – inhibitors of mutant huntingtin aggregate formation in PC12 cells; 220,000 compounds, 1.1% hits; Potency, µM (highest dose often 46.1 µM), without a hit: top-dose activity change, negative = inhibition, actives largely listed as inhibitors; PC12 HttQ103-GFP aggregates, Acumen cytometry, 40 h; note: potency is the fitted concentration of half-maximal effect; % is set by controls: 0 for no effect and ±100 for the full control effect; nearly all actives have a fitted effect of over 60% in size
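Aggregates are detected as GFP objects 1–25 µm with signal 6 STDEV over background in lysates of induced PC12 cells. These carry Huntingtin exon 1 with 103 glutamines fused to GFP under an ecdysone promoter; compounds titrated.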
Lamin A splicing – modulators of lamin A splicing. AID 1487. 200,000 compounds, 0.01% hits. HeLa LMNA splicing GFP/RFP minigene ratio, 48 h. Potency, µM (doses to about 46.1 µM), for inactives: at the highest dose ratio change, negative = inhibition, actives largely listed as inhibitors; active = well fitted inhibition curve with a large enough effect in the signal ratio, with a control signal flat, not every such curve was filed as active; inconclusive = small, poorly fitted or top-dose-only effect, or effect the other way, or a change in a side signal; the % refers to the signal ratio; note: potency is the fitted concentration of half-maximal effect; % is set by controls: 0 for no effect and ±100 for the full control effect
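S3 HeLa cells stably expressing lamin A-EGFP splicing minigene plus DsRed2, 600 cells/well, 48 h compound exposure at 37C. Laser-scanning cytometry; analysed as GFP (500-530 nm)/RFP (575-640 nm) total intensity ratio; 0.5% DMSO vehicle.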
Starred values were filed as active, the others as inactive; [ ] = dose if it differs, or a comment. Unless noted, calls come from the whole dose curve; as a rule, active = well fitted curve in the direction sought with a large enough effect; inconclusive = small, poorly fitted or top-dose-only effect, or another doubt; inactive = no such curve, though single readings can be large; an effect the other way counts as inactive or inconclusive.

Screening CC(=O)Nc1nc(C)c(C(C)=O)s1 returned HTT ATP protect -9%, NPSR antagonist 5%[46.1 µM], IMPase inh -13, IMPase Li inh 28%[38.3 µM], HTT aggregate -8% and Lamin A splicing 4%.
For Nc1nc2c(nc(Br)n2C2O[C@H]3COP(=O)(O)O[C@@H]3C2O)c(=O)[nH]1 (stereo not given in full) the results were NPSR antagonist -10%[46.1 µM], IMPase Li inh -2% and Lamin A splicing -15%.
Screening Cc1cccc(NC(=S)N/N=C/C(C)c2ccccc2)c1C (stereo not given) returned HTT ATP protect -5%, NPSR antagonist -29%, IMPase Li inh 6%, HTT aggregate 1% and Lamin A splicing -16%[46 µM].
`Cc1cc(C)c(S(=O)(=O)/N=C2/C=C(Sc3ncn[nH]3)C(=O)c3ccccc32)cc1C` gave HTT ATP protect -98%[10 µM], NPSR antagonist inconclusive, IMPase Li inh 40%, HTT aggregate 3.5µM* and Lamin A splicing inconclusive.
CN(C1=C(N2CCCCC2)C(=O)c2ccccc2C1=O)c1ccccc1 was read as HTT ATP protect -19%, NPSR antagonist 13µM*, IMPase inh 28, IMPase Li inh 54%[38.3 µM], HTT aggregate -24% and Lamin A splicing inconclusive.
Screening CCOC(=O)NC(NC(=S)Nc1ccc(OCC)cc1)C(Cl)(Cl)Cl (stereo not given) returned NPSR antagonist 7%, IMPase Li inh -5%, HTT aggregate 13% and Lamin A splicing inconclusive.
`CCN(CC)c1ncnc2ccc(Br)cc12` gave HTT ATP protect 15%, NPSR antagonist 9%[46.1 µM], IMPase inh -8, IMPase Li inh 25µM*, HTT aggregate 13µM* and Lamin A splicing 10%.
Screening C[N+](C)(C)c1nc(N)nc2c1ncn2[C@H]1O[C@@H](CO)[C@@H](O)[C@H]1O returned HTT ATP protect 6%[10 µM] and IMPase Li inh 6%.
CCCCC1=CC2=C(c3ccco3)C(=O)C(C)(OC(=O)c3ccc(OC)cc3)C(=O)C2=CN1CC(C)C (stereo not given) was read as HTT ATP protect -8%[10 µM], NPSR antagonist 10µM*, IMPase Li inh inconclusive, HTT aggregate 8%[9.22 µM] and Lamin A splicing inconclusive.
Screening CC(=O)c1sc(Nc2ccccn2)nc1C returned HTT ATP protect -16%[10 µM], NPSR antagonist 18%[46.1 µM], IMPase inh inconclusive, IMPase Li inh 14µM*, HTT aggregate -19% and Lamin A splicing inconclusive.
`NC(=O)NC(CCC(=O)O)C(=O)O` (stereo not given) gave HTT ATP protect 7% and HTT aggregate 4%.
`Cc1nc2ncnn2c(N2CCCC(C(=O)Nc3ccc4c(c3)CCC4)C2)c1C` (stereo not given) gave HTT ATP protect -2%[10 µM], NPSR antagonist -29%[46.1 µM], IMPase inh 5, IMPase Li inh 6%[38.3 µM], HTT aggregate 10µM* and Lamin A splicing inconclusive.
For CC1=NN(C(C#N)c2cccc([N+](=O)[O-])c2)C(C)(C)C1 (stereo not given) the results were NPSR antagonist 9%, IMPase Li inh 5%, HTT aggregate 6% and Lamin A splicing 13%.
Cc1ccc(C(=O)C[n+]2cc(-c3ccc(C)cc3)n3c2CCCCC3)cc1 was read as HTT ATP protect -76%, NPSR antagonist -2%[46.1 µM], IMPase inh 12, IMPase Li inh 26%[38.3 µM], HTT aggregate 0.89µM* and Lamin A splicing 5%.
FC(F)(F)c1ccccc1-c1ccc2ncnc(NCCN3CCOCC3)c2c1 was read as HTT ATP protect 1%, IMPase Li inh 6% and Lamin A splicing -11%.
`O=C(Cn1cc(C(F)(F)F)cc(Cl)c1=O)Nc1cccc(Cl)c1` gave HTT ATP protect -24%[1.9 µM], NPSR antagonist 7%, IMPase inh 4, IMPase Li inh 10µM*, HTT aggregate -1% and Lamin A splicing -19%.
For NC(=O)c1cc2ccncc2c2ccccc12 the results were HTT ATP protect -2%[10 µM], NPSR antagonist -17% and HTT aggregate 2.5µM*.
Screening COc1ccc(NC(=O)/C(Cl)=C(/Cl)S(=O)(=O)Cc2ccc(C)cc2)cn1 returned HTT ATP protect -152%, NPSR antagonist 4µM*, IMPase inh 10, IMPase Li inh 3%[38.3 µM], HTT aggregate -1%[9.22 µM] and Lamin A splicing inconclusive.
`COc1ccc(NC(=O)c2cc3c(=O)n(Cc4cccnc4)ccc3nc2C)cc1Cl` gave Lamin A splicing -5%[46 µM].
Screening CCOc1cccc2cc(-c3nc4sc(C(=O)Nc5ccc(C)cc5)c(C)c4c(=O)[nH]3)c(=O)oc12 returned Lamin A splicing -1%[46 µM].
COc1ccc(N(CC(=O)N/N=C(\C)CCc2ccccc2)S(=O)(=O)c2ccc(C)cc2)cc1 was read as HTT ATP protect 3.5µM*, NPSR antagonist 11% and HTT aggregate 11%[9.22 µM].
For O=C(/C=C/c1ccco1)Oc1cc(Br)cc(/C=N/NC(=O)c2ccccc2O)c1 the results were HTT ATP protect -78%[10 µM], NPSR antagonist -24%, IMPase inh -1, IMPase Li inh 17%, HTT aggregate 2.2µM* and Lamin A splicing inconclusive.
For Cc1cc(Br)c2nc3c(c(C(=O)O)c2c1)CCCCC3 the results were HTT ATP protect inconclusive, NPSR antagonist 1µM*, IMPase inh inconclusive, HTT aggregate inconclusive and Lamin A splicing -13%.
CCN(CC)c1ccc(/C=N/n2nnnc2N)c(O)c1 was read as HTT ATP protect -28%, NPSR antagonist -6%[46.1 µM], IMPase inh 15, IMPase Li inh -2%[38.3 µM], HTT aggregate 5.6µM* and Lamin A splicing -9%.
`Cc1cc(SC(C)C(=O)O)nc2ccccc12` (stereo not given) gave HTT ATP protect 0%[10 µM], NPSR antagonist 42%, IMPase Li inh inconclusive, HTT aggregate 2%[9.22 µM] and Lamin A splicing -3%[46 µM].
For O=C(O)C1CC=CCC1C(=O)N1CCN(c2nc(-c3ccccc3)c3ccccc3n2)CC1 (stereo not given) the results were HTT ATP protect -23%, NPSR antagonist -9%[46.1 µM], IMPase inh 17, IMPase Li inh 15%[38.3 µM], HTT aggregate inconclusive and Lamin A splicing 10%.
`CCC(Oc1ccccc1)C(=O)Nc1nnc(C(F)(F)F)s1` (stereo not given) gave HTT ATP protect 0%[10 µM], NPSR antagonist 4%[46.1 µM], IMPase inh -10, IMPase Li inh -3%, HTT aggregate 25µM* and Lamin A splicing inconclusive.
For NS(=O)(=O)c1ccc(CCNC(=O)c2cc(-c3ccccn3)nc3ccc(Br)cc23)cc1 the results were HTT ATP protect -90%, NPSR antagonist 10µM*, IMPase Li inh 11µM* and HTT aggregate -21%.
